# In ChEMBL document CHEMBL4513216, “Probing the Open Global Health Chemical Diversity Library for Multistage-Active Starting Points for Next-Generation Antimalarials” (ACS Infect Dis, 2020):
# About 8,600 (12%) of roughly 69,000 compounds showed an effect of 50% or more. Shown is part of a subset that was picked to be rich in strong results.
# Tested on: Plasmodium berghei
# Test: Screen against P. berghei liver stage (PbLuc), transformed with Luciferase, at 10uM
# Format: functional, HepG2
# Settings: tested at 10 uM
row,Structure (SMILES),INHIBITION [%]
1,C[C@@H]1CN(C(=O)c2cccc(F)c2)C[C@]12CCN(c1ccsc1)C2=O,50.9
2,Cc1noc(C)c1C(=O)N(C)C(C)c1ccc(S(C)(=O)=O)cc1 (stereo not drawn),10.7
3,O=C(NCc1ccoc1)NC1CCCN(c2ncccn2)C1 (stereo not drawn),-22.1
4,O=C(CCN1CCCC(CC2CC2)(C(=O)O)C1)NC1CCCC1 (stereo not drawn),60.7
5,CSC(C)Cc1c(-c2ccccc2)ncn1CCCNc1cccnc1 (stereo not drawn),82.5
6,COCC1CN(c2ccncn2)Cc2cnn(CC3CCCC3)c21 (stereo not drawn),19.5
7,Cc1ccc(NC(=O)NCCn2cnc(C)c(C)c2=O)cc1F,-16.4
8,O=C(NC1CCCC1)[C@H]1C[C@H]2OCC[C@H]2N(Cc2ccoc2)C1,-1.55
9,Cc1ccc(CN(Cc2ccccn2)C(=O)[C@H]2CC[C@@H](N)C2)s1,60.8
10,CCc1cc(C(=O)N[C@H]2CN(CCS(C)(=O)=O)C[C@@H]2C2CC2)[nH]n1,55
11,CCn1cc(C(=O)N2CCCC3(CCC(=O)N(CCC(C)C)C3)C2)cn1 (stereo not drawn),-47.8
12,Cc1cc(S(=O)(=O)N2CCCc3cc(Cl)ccc32)sc1C(=O)O,-12.5
13,Cc1nc(-c2ccco2)ccc1C(=O)NCCCN1CCOCC1,24.3
14,Cc1nc(CCN)cc(N2CCCN(C(=O)c3ccco3)CC2)n1,50.3
15,O=C(CC(F)(F)F)N1C[C@H]2CC[C@@H](C1)N(Cc1ccccc1)C2=O,26.9
16,CCOCc1cnc2n1CCN(C(=O)Cc1ccccn1)C2C (stereo not drawn),37.8
17,Cc1ccc(OCCC(=O)N2CCC(c3nncn3C)CC2)c(C)c1,-17
18,CCC(C(=O)NCCc1coc(-c2ccc(C)cc2)n1)N(C)C (stereo not drawn),10.5
19,CCC(=O)N1CCC(n2cc(C(C)(C)O)nn2)CC1,42.1
20,C[C@@H]1CN(C(=O)C2CCS(=O)(=O)CC2)C[C@]1(C)O,-7.81
21,CCNc1ncc(C(=O)NCc2csc(-c3ncccn3)n2)cn1,62.2
22,Cc1ccc(CN2CCC(c3cnccn3)CC2)s1,18.9535
23,CCCc1cncnc1N1CCC(NCCc2ccc(O)cc2)CC1,49.9

row,Structure (SMILES),INHIBITION [%]
1,CC(=O)N1[C@H](CN(C)C)C[C@@H]2CN(C(=O)c3cccc(F)c3)CC[C@@H]21,29.9
2,COc1cccc(N2C(=O)CC3(CCCNC3)C2=O)c1 (stereo not drawn),-33.1
3,Cc1cnn(CC2CCCCN2c2nn3cc(C)nc3s2)c1 (stereo not drawn),-23.9
4,O=C(CCc1nc2ccccc2[nH]1)N1CCCC(n2cccn2)C1 (stereo not drawn),40.75
5,Cn1cc(CNC2CCc3c(ccc(=O)n3Cc3ccncc3)C2)cn1 (stereo not drawn),42.1
6,c1ccc(OCCNc2ncnc3sc4c(c23)CCNC4)cc1,92.1
7,Cc1cc(NC(=O)Cc2ccc3c(c2)OCO3)n(C)n1,13.2
8,CS(=O)(=O)NC1CCN(c2cccc(F)c2C#N)CC1,-12.1
9,COc1cc(N2C[C@H](C(=O)NC3CC3)[C@@H]3CCO[C@@H]3C2)ncn1,12.7
10,Cc1cnn(CCC(=O)N(CC2CN(C)CCO2)c2nccs2)c1 (stereo not drawn),-31.6
11,O=C(CCc1nc2cccnc2[nH]1)Nc1ccc2c(c1)OCC(=O)N2,17.1
12,CCc1nn(C)c(Cl)c1CN1CCC2(C1)CN(C)C(=O)O2 (stereo not drawn),-73.7
13,CCn1c(=O)nc(N)c2c(-c3ccc(OC)cc3)csc21,23.9
14,CCOc1ncccc1NC(=O)c1cc(C)sc1C,-8.66
15,COc1ccc(CC(=O)NC2CCN(CC(F)F)CC2)cc1OC,14.4
16,Cc1ccc2c(n1)N(C)CCN(Cc1ccco1)C2,3.88
17,Cn1nc(N2CCCC(C(=O)Nc3nc4ccccc4[nH]3)C2)ccc1=O (stereo not drawn),51
18,Cc1cc(CNC(=O)CCc2c(C)nc3cc(O)nn3c2C)no1,15.5
19,Cc1nn(C)c(C)c1C1CCCN1C(=O)c1ccnc(N(C)C)c1 (stereo not drawn),-4.16
20,Cc1nc(C)c(C)c(N2CCC3(CCOC3)C2)n1 (stereo not drawn),-129
21,OCC1CCCN1c1cc(NCCNc2ccccn2)ncn1 (stereo not drawn),7.12
22,CCn1c(Cn2cncn2)nnc1C1CCN(Cc2cccnc2)CC1,-50.8
23,Brc1ccc(CNCc2nnc3n2CCC3)s1,36.7

row,Structure (SMILES),INHIBITION [%]
1,CN(C)c1ccc(C2CCN(c3cnccn3)CC2)nc1,1.93
2,COCCN1CCC2(COCc3cnc(-c4ccccc4)nc32)C1 (stereo not drawn),6.79
3,CN(Cc1ccccc1)c1cnn(CC2CCCCO2)c(=O)c1 (stereo not drawn),28.2
4,Cc1cccc(Nc2ccc(C3CCCCN3)cn2)n1 (stereo not drawn),70.3
5,CC(C)(C)C(=O)N1CCC2(COCc3cnc(N4CCOCC4)nc32)C1 (stereo not drawn),-18.2
6,CN(C)C(=O)[C@@H]1C[C@@H]2CCN(Cc3nccs3)C[C@@H]2O1,19.9
7,CSCC(C)(O)CNc1cccc(F)c1C(C)=O (stereo not drawn),21.8
8,N#Cc1cccc(CN2CC[C@@H]3[C@@H]2CC(=O)N3Cc2ccncc2)c1,29.9
9,CC(=O)N1CCN(CCNS(=O)(=O)c2ccc(C)c(F)c2)CC1,-3.95
10,CCOC(=O)N1CCC(NC(=O)c2cccc(C3CCCNC3)c2)CC1 (stereo not drawn),9.72
11,Cc1ccccc1NC(=O)N1CCN(Cc2noc(C3CC3)n2)CC1,58.5
12,CS(=O)(=O)NC[C@]12COC[C@H]1CN(CCc1ccccc1)C2,65.1
13,CC(C)n1cc(CN2CCCN(C(=O)C(C)n3cncn3)CC2)cn1 (stereo not drawn),26.4
14,O=C(NCCNc1ncccn1)c1scnc1Cl,11.9
15,Cn1c2c(ccc1=O)CC(NC(=O)c1ccsc1)CC2 (stereo not drawn),49.4
16,COc1ccc2c(OCC(=O)NCC(F)(F)F)ccnc2c1,-121
17,O=S(=O)(c1cccs1)N1Cc2nc(CN3CCCC3)oc2C1,67.5
18,Clc1cccc(C[C@@H]2NCCC[C@@H]2Nc2ccccc2)c1,86.1
19,CCCC(C)NC1CCN(c2ccc(-n3ccnc3C)cc2)CC1 (stereo not drawn),52.1
20,Cc1ccc(S(N)(=O)=O)cc1C(=O)NC1CCCC1,12.2
21,Cc1n[nH]cc1CNc1ccc2c(c1)N(C(=O)OC(C)(C)C)CCC2,31.8
22,O=C(Cn1nc2c(cc1=O)CSCC2)N[C@@H](Cc1ccccc1)C(=O)O,-5.51
